The record followed here is PubChem BioAssay AID492967 (ICCB-Longwood Screening Facility, Harvard Medical School, 2010).

About 320 (0.23%) of roughly 140,000 compounds were called active. For the sample, actives were picked, then their nearest neighbours and some compounds at random. A number with no mark means an inactive call. Rule as the data show it: active = z-score mostly below about -2.9 (no sharp cut-off); inactive = mostly above about -1.9.

This assay has as its system CapD gamma-glutamyltranspeptidase (Bacillus anthracis Ames Ancestor). The assay is described as follows: Bacillus anthracis CapD inhibitors, primary screen, biochemical, fluorescence intensity (AID 492967). The conditions noted are these: purified CapD enzyme, fluorescence intensity read-out; hits give low values.
Consider `COc1ccc(C(=O)NNC(=O)C2CCN(c3ccc(C(F)(F)F)cn3)CC2)cc1`, for which the z-score was 3.11.
The figure for `CC(C)(C)c1ccc(OCCCn2c(=O)sc3ccccc32)cc1` is 0.35.
The figure for `COC(=O)c1c(NC(=O)Cn2nc([N+](=O)[O-])c(Br)c2C)sc2c1CCC(C)C2` (centres undefined) is -0.48.
The figure for `CC1(C)CC(=O)C(=Cc2c[nH]c3ccccc23)C(=O)C1` is -4.71 (active).
`CN(c1ncnc2c1nc1n2CCCCC1)C1CCCCC1`: the z-score is 0.88.
In the case of `CC(C)Oc1ccccc1C(N)=O`, the z-score was -0.285.
Then `N#CCC1NCCc2ccccc21` (centres undefined), with -2.33.
Then `O=C(Cn1c2ccccc2c(=O)c2cc(Cl)ccc21)Nc1ccc(OCc2ccccc2)cc1`, with 0.395.
As for `CCN1C(=O)/C(=C2/Sc3ccccc3N2CCCS(=O)(=O)O)SC1=S`, the z-score was -3.94 (active).
Take `Fc1ccccc1-c1nc(N2CCC3(CC2)OCCO3)c2ccccc2n1`: the z-score is -0.275.
Consider `CCCC(C(=O)O)N1C(=O)/C(=C/c2ccc(O)c(OCC)c2)SC1=S` (centres undefined), for which the z-score is -7.48 (active).
Consider `Cc1ccc(N2CCN(c3ccccc3)CC2)nn1`, for which the z-score is -0.315.
Consider `Cc1nc2ccccc2n1CC1CC1(Cl)Cl` (centres undefined), for which the z-score is -0.66.
Take `O=C(COC(=O)c1ccccc1)Nc1ncc(Cl)cc1Cl`: the z-score is 0.31.
Then `COC(=O)c1sc(-c2cccs2)cc1NS(=O)(=O)c1ccccc1`, with 41.9; and `CCOc1cccc2cc(C(=O)Nc3ccc(Oc4ccccc4)cc3)c(=O)oc12`, with 1.48; and `CC1CCN(c2nc3nonc3nc2Nc2cccc(Br)c2)CC1`, with 0.265.
As to `CCOC(=O)CC(=O)CSc1nc2c(sc(=S)n2CCc2ccccc2)c(=O)n1Cc1ccco1`, the z-score was 0.52.
The figure for `CCN1CCN(CCNC(=O)c2ccc(NC(=O)C3=CSCCO3)cc2)CC1` is -0.9.
For `CCOC(=O)c1cc2cccc(NC(=O)c3cccc(C(F)(F)F)c3)c2[nH]1`, the z-score was -0.595.
Then `FC(F)(F)c1cccc(N2CCN(C(=S)Nc3ccccc3)CC2)c1`, with -0.215; and `O=C(NC(=O)N1CCOCC1)c1ccc(S(=O)(=O)N2CCOCC2)cc1`, with 0.605; and `CCOC(=O)c1ccc(N2N=C(C(F)(F)F)/C(=C/c3cc(Cl)c(O)c(OC)c3)C2=O)cc1`, with -0.22.
With `Cc1ccc2c(c1)c1c3n2CCN(S(C)(=O)=O)C3CCC1` (centres undefined), the z-score was 0.19.
The figure for `CCOc1cc(/C=C2\SC(=S)N(C(C)C(=O)O)C2=O)ccc1O` (centres undefined) is -2.57; for `Cc1ccccc1Cn1c(CCNC(=O)C(C)(C)C)nc2ccccc21` it is -0.49.
The figure for `CCOC(=O)C1=C(C)NC(C)=C(C(=O)OCC)C1c1cn(-c2ccccc2)nc1-c1ccc(F)cc1` is 3.54; for `COc1ccc(/C=C/C(=O)N2CCN(C(c3ccccc3)c3ccccc3)CC2)cc1OC` it is 4.64.
The figure for `O=C1CCCC2=C1C(c1ccc(Cl)cc1)c1c(ccc3ccccc13)N2` (centres undefined) is 0.255; for `CC1CCC(C(C)C)C(OCC(O)CN2CCN(c3ccccc3)CC2)C1` (centres undefined) it is 0.045.
In the case of `O=C1NC(=S)N/C1=C\c1c(F)cccc1Cl`, the z-score was -4.06 (active).
Then `COc1ccc(C(=O)OC2CC(C)=CCC3(C)CCC(O)(C(C)C)C23)cc1O` (centres undefined), with -0.385.
On to `CCOc1ccc(CCNC(=O)c2nnc(-c3cccnc3)o2)cc1OCC`, for which the z-score was 0.25.
The figure for `C=CCN(C(=O)c1ccc(N2CC3CC(C2)c2cccc(=O)n2C3)c(NC(=O)c2ccc(OC)cc2)c1)c1ccccc1` (centres undefined) is -0.49; for `CCn1c2ccccc2c2cc(CN3CCN(C(=O)c4ccccc4OC)CC3)ccc21` it is 14; for `COc1cc(/C=C2/N=C(c3ccc(Cl)c([N+](=O)[O-])c3)OC2=O)cc(OC)c1OC` it is 0.85.
Then `O=[N+]([O-])c1cccc(C2(O)CN(c3ccc(Cl)cc3)C3=[N+]2CCCS3)c1` (centres undefined), with 0.185.
Then `O=C1CC(c2c(Cl)cccc2Cl)c2ccc3ccccc3c2N1` (centres undefined), with 0.
Take `CCC(C(=O)Nc1cccc(OC)c1)N1C(=O)CCn2nccc21` (centres undefined): the z-score was 0.745.
As to `CCOC(=O)N/N=C1/c2ccccc2C2(O)NC(=O)NC12O` (centres undefined), the z-score is 0.15.
Then `O=C(CN1C(=O)CC(c2ccccc2)Sc2ccccc21)NCc1ccccc1` (centres undefined), with -0.28; and `CC1=NN(c2ccccc2)C(=O)CC1`, with 0.205.
Then `CCOc1cc(/C=C2\SC(=S)N(c3c(C)n(C)n(-c4ccccc4)c3=O)C2=O)ccc1O`, with -1.1; and `O=C(O)CCCN1C(=O)/C(=C2\SC(=S)N(CCCC(=O)O)C2=O)SC1=S`, with 1.03.
The figure for `O=C1CCc2ccccc2CN1` is 0.13; for `CCO/C=C1\SC(=S)N(Cc2ccccc2)C1=O` it is -0.945; for `OC(CSCc1ccc(Cl)cc1)(c1ccccc1)c1ccccc1` it is -0.53.
Regarding `O=C(CN1CCN(c2ccc([N+](=O)[O-])cn2)CC1)Nc1ccc2c(c1)OCO2`, the z-score was -0.23.
Then `COc1ccccc1N1CCN(c2ncnc3sc(C(=O)Nc4ccc5c(c4)OCCO5)c(C)c23)CC1`, with -0.055.
Regarding `O=C(CSc1nc2ccc(Br)cc2c(=O)n1-c1ccccc1)NCc1ccco1`, the z-score was 0.585.
For `O=C(Nc1nccs1)c1cc(=O)c2ccccc2o1`, the z-score was -0.41.
`CCOC(=O)C1=NN(C(=O)CCc2ccccc2)C(O)(c2ccc(Cl)cc2)C1` (centres undefined): the z-score is -1.38.
The figure for `COc1ccc(CCNC(=O)c2cn(C)c(=O)c3cc(OC)c(OC)cc23)cc1OC` is 1.5.
For the compound `CCO/C=C1\C(=O)N(c2ccc(C)cc2C)C(=O)c2cc(OC)ccc21`, the z-score is 0.06.
As to `CC(C)(C)C(=O)N(Cc1cccnc1)Cc1ccc(Cl)cc1Cl`, the z-score is -0.865.
In the case of `CN(Cc1ccccc1)C(=O)Cn1ncc2c3ccccc3n(Cc3ccccc3F)c2c1=O`, the z-score is 0.685.
Then `CC1(C)OCC([C@H]2O[C@@H]3OC(C)(C)OC3C2OC(=O)Nc2ccc(Cc3ccc(NC(=O)OC4C5OC(C)(C)O[C@H]5O[C@@H]4C4COC(C)(C)O4)cc3)cc2)O1` (some centres undefined), with -0.275; and `O=C(c1ccco1)N1CCN(Cc2cccc(C(F)(F)F)c2)CC1`, with 0.64; and `CC(Oc1ccc(OC(C)C(=O)/C=C/N(C)C)cc1)C(=O)/C=C/N(C)C` (centres undefined), with -1.18.
Then `O=C(c1ccc(Cn2c(=S)[nH]c3ccc(Br)cc3c2=O)cc1)N1CCN(C(=O)c2ccco2)CC1`, with 0.025; and `CCC(=O)NCCc1nc2ccccc2n1CC`, with -0.29; and `COc1ccc(CCNC(=O)CCC(=O)Nc2nc(-c3cc4ccccc4oc3=O)cs2)cc1OC`, with 0.27.
As to `COc1ccc(S(=O)c2ccccc2C(=O)O)cc1` (centres undefined), the z-score was 0.375.
For `CC(C)(C)NC(=S)NNc1c(Cl)cncc1Cl`, the z-score is 0.41.
The figure for `COc1cc(NC(=O)c2cc(N(C)C)nc(N(C)C)n2)cc(OC)c1` is 4.64; for `CCC(C)(C)c1cc2cc(NS(=O)(=O)c3ccccc3)ccc2[nH]1` it is -0.4.
`Oc1c(Br)cc(Br)cc1C=Nc1ccc(Oc2ccc(Cl)cc2)cc1`: the z-score was -1.07.
For `CCCCc1ccc2nc(N)sc2c1`, the z-score was -0.715.
For the compound `C=C1Cn2c(nnc2-c2ccc(Br)cc2)S1`, the z-score is 0.32.
On to `O=C(COC(=O)Cc1ccsc1)Nc1ccccc1C(F)(F)F`, for which the z-score was -1.17.
Then `O=C(c1ccccc1)C(O)c1c[nH]c2ccccc12` (centres undefined), with 0.51; and `Cc1ccc2nc(N3CC(=O)N(CCc4ccccc4)C(=O)C3)c3nncn3c2c1`, with -0.125; and `CC1=C(C(=O)OCCc2ccccc2)C(c2ccccc2C(F)(F)F)NC(=O)N1C` (centres undefined), with -0.495.
Then `CCC(C)NC(=O)c1onc(C)c1Cl` (centres undefined), with -0.44; and `COc1cccc(N/C(SCc2c(F)cccc2Cl)=C(/C#N)C(=O)NCc2ccccc2)c1`, with -0.425.
Then `CCN(c1ccccc1)S(=O)(=O)c1cc2c(cc1C)n(C)c(=O)c(=O)n2C`, with 4.49; and `CC(C)Oc1ccccc1Oc1ccc([N+](=O)[O-])cn1`, with -0.145; and `CC(C)C(O)(C(=O)OC[C@@H]1CC[N+]2([O-])CCC[C@@H]12)C(C)O` (some centres undefined), with 0.78.
`Clc1ccc(C2N=C(c3cnccn3)NN2)cc1` (centres undefined): the z-score is -0.935.
Regarding `Cc1c(NS(=O)(=O)c2ccc3c(c2)C(=O)c2ccccc2C3=O)c(=O)n(-c2ccccc2)n1C`, the z-score was -0.465.
Turning to `CCOC(=O)C1=CN(Cc2ccc(OC)cc2)C=C(C(=O)OCC)C1c1cc(Br)c(OCC)c(OC)c1`, the z-score was 22.1.
Turning to `Nc1ccc(C(=O)Nc2nc3ccc(NC(=O)c4ccccc4)cc3s2)cc1`, the z-score was 13.6.
On to `CC(C)(C)OC(=O)/N=C(\N)N(CCCC(NC(=O)OC(C)(C)C)C(=O)NCc1cccs1)C(=O)OC(C)(C)C` (centres undefined), for which the z-score was -0.295.
Then `NC(=S)c1ccc(-c2csnn2)cc1`, with -0.465.
Then `COc1ccc2nc3oc(C(=O)NC4CC4)cc3cc2c1`, with 3.45.
Take `Cc1cccc(NC(=O)N(C)C)c1`: the z-score is 0.275.
On to `CC(=O)N1CCCN(S(=O)(=O)c2cccc3nonc23)CC1`, for which the z-score is -0.285.
The figure for `Cc1ccc2cc3cc(C(=O)NCc4ccc(F)cc4)oc3nc2c1` is 50.4; for `COc1cc(Br)c(C2C(C(=O)OCCOc3ccccc3)=C(C)NC3=C2C(=O)CCC3)cc1OC` (centres undefined) it is 22.1; for `CCCNC(=O)Nc1ccc2snnc2c1` it is 26.7.
The figure for `Cc1ccc(NC(=O)c2ccccc2N)cc1C` is 29; for `O=C1CSC(c2ccccc2)C(=O)N1c1ccc(Br)cc1` (centres undefined) it is 0.345; for `O=C(CSc1ccc(Cl)cc1)N1CCC(C(F)(F)F)CC1` it is 0.56.
Then `FC(F)(F)C1=CC=NCCN1`, with -4.38 (active).
